From PubChem
Pf Dd2 growth = P. falciparum Dd2 growth inhibitors, primary screen, SYBR Green fluorescence, single dose replicates; 72 h; stronger effect = lower value; activity change, % at 10 µM; 2.3% of 94,000 active; AID 1159554, 2015; in the data active = activity change below about -80%; inconclusive = no clear call, values can overlap the other calls
C diff HTS = C. difficile growth inhibitors, primary screen, HTS | Clostridium difficile clinical isolate growth, OD600, 24 h; stronger effect = lower value | growth activity, negative = inhibition, % at 16 µg/mL (by protocol) | 0.25% of 86,000 active;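 active = mean growth activity at or below -80% and every replicate also at or below -80%; inconclusive = mean at or below -80% but some replicate above -80%; inactive = mean growth activity above -80%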;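 also: 0% = DMSO wells and -100% = levofloxacin 16 µg/mL wells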
T cruzi growth-1 = T. cruzi intracellular proliferation inhibitors, primary screen, cell-based, beta-gal Tulahuen parasites, NIH3T3 host, luminescence. T. cruzi beta-gal in NIH3T3, GalScreen luminescence, 90 h. inhibition, % at 8.34 µM. 5.9% of 77,000 active. AID 624255, 2012;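 active = mean inhibition above about 93%, with at least 55% of replicates each passing it, limit read from the data, passing the limit was not always enough; inconclusive = only one of those two conditions holds; inactive = neither condition holds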
T cruzi growth-2 = T. cruzi intracellular proliferation inhibitors, confirmation, cell-based, NIH3T3 host, beta-gal parasite, luminescence, cherry-pick | shares compounds with T cruzi growth-1 | T. cruzi beta-gal in NIH3T3, GalScreen luminescence, 90 h | inhibition, % at 8.35 µM | 72% of 5,600 active | AID 651739, 2012;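 active = mean replicate inhibition above about 95% and at least 55% of replicates individually reaching it, limit read from the data; inconclusive = only one of the two criteria is met; inactive = neither criterion is met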
T cruzi growth-3 = inhibitors of intracellular T. cruzi replication, confirmation, NIH3T3 host cells, beta-gal parasites, cherry-pick, set 2; 21% of 5,600 active; shares compounds with T cruzi growth-1; inhibition, % at 2.09 µM; T. cruzi beta-gal in NIH3T3, GalScreen luminescence, 90 h;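 active = mean inhibition above about 95%, with at least 55% of replicates also reaching it, limit read from the data; inconclusive = meets just one of the two conditions; inactive = meets neither condition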;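 also: plate controls were neutral control median for no effect and positive control median for full effect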
NIH3T3 tox = cytotoxicity in mouse NIH/3T3 fibroblasts, confirmation, cytotoxicity control for T. cruzi proliferation inhibitor project, cell-based, cherry-pick, single point; shares compounds with T cruzi growth-1; NIH/3T3 viability, CellTiter-Glo ATP luminescence, 90 h; cytotoxicity (signal decrease), % at 8.35 µM; 14% of 5,600 active; AID 651742, 2012;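 active = mean signal decrease across replicates above about 35% based on untreated-well scatter, with enough replicates individually passing, limit read from the data; inconclusive = no rule stated though some were filed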;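 also: 0% = median of neutral control wells and 100% = median of positive control wells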
NIH3T3 tox 2 = NIH/3T3 fibroblast cytotoxicity, confirmation, cytotoxicity control, cell-based, cherry-pick, single point, set 2. inhibition, % at 24.9 µM. 56% of 5,600 active. NIH/3T3 viability, CellTiter-Glo ATP luminescence, 90 h. shares compounds with T cruzi growth-1. AID 651744, 2012;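 active = mean loss of cell viability signal at or above a set limit, and enough replicates individually reaching it; inconclusive = meets only the mean limit or only the replicate share; inactive = meets neither condition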;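 also: 0% = median of neutral control wells and 100% = median of positive control wells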
* marks the source's active call; other numbers are inactive results; u = inconclusive; x = no result shown. Sampled rows, rich in hits. Any-hit rate of the full collection: about 6.7%.

SMILES	Pf Dd2 growth	C diff HTS	T cruzi growth-1	T cruzi growth-2	T cruzi growth-3	NIH3T3 tox	NIH3T3 tox 2
CCCNC(=O)N(C)C[C@@H]1Oc2cc(C#Cc3cccc(F)c3)ccc2S(=O)(=O)N([C@H](C)CO)C[C@H]1C	-35	-17	u	106*	71	47*	94*
COc1cccc(-c2ccc([C@H]3[C@@H](CO)N4CCCCN(C(=O)c5ccc6c(c5)OCO6)C[C@H]34)cc2)c1	-18	2	110*	105*	87	33	106*
C[C@@H]1CN([C@H](C)CO)C(=O)c2cccc(NC(=O)CCCCCC(=O)Nc3ccccc3N)c2O[C@@H]1CN(C)CC1CC1	-45	7	x	x	x	x	x
C[C@H]1CN([C@@H](C)CO)S(=O)(=O)c2ccc(-c3cccc(F)c3)cc2O[C@H]1CN(C)C(=O)Nc1cc(F)ccc1F	-54	6	112*	105*	102*	63*	42*
C[C@@H]1CN([C@H](C)CO)C(=O)c2cc(NC(=O)CCC(F)(F)F)ccc2O[C@@H](C)CCCCO[C@H]1CN(C)S(=O)(=O)c1ccc(Cl)cc1	-76	-4	57	x	x	x	x
N#C[C@@H]1[C@H](c2ccc(-c3ccccc3)cc2)[C@@H](CO)N1C(=O)Cc1ccccc1	-19	10	101*	108*	51	21	53*
CC(C)C#Cc1ccc2c(c1)O[C@@H](CN(C)Cc1ccccc1)[C@H](C)CN([C@@H](C)CO)S2(=O)=O	-52	12	88	x	x	x	x
C[C@@H]1CN([C@@H](C)CO)C(=O)c2cc(NC(=O)Nc3ccc(C(F)(F)F)cc3)ccc2O[C@@H](C)CCCCO[C@@H]1CN(C)S(=O)(=O)c1ccccc1	-44	-10	76	x	x	x	x
C[C@@H]1CN([C@H](C)CO)C(=O)c2cc(NS(=O)(=O)c3cn(C)cn3)ccc2O[C@H]1CN(C)Cc1ccc(C(=O)Nc2ccccc2N)cc1	24	x	108	x	x	x	x
CCNC(=O)C[C@H]1CC[C@H]2[C@H](COc3ccc(NC(=O)c4cscn4)cc3C(=O)N2C)O1	2	-7	-29	x	x	x	x
CCC(=O)N1CCCCN2[C@H](CO)[C@H](c3ccc(C#Cc4ccccc4)cc3)[C@@H]2C1	-14	-18	117*	104*	85	52*	58*
C[C@@H]1CN([C@H](C)CO)S(=O)(=O)c2ccc(C3=CCCCC3)cc2O[C@@H]1CN(C)C(=O)Cc1ccccc1	-7	9	103	x	x	x	x
CCCC#Cc1ccc2c(c1)O[C@@H](CN(C)C(=O)Nc1ccc(OC)cc1)[C@@H](C)CN([C@H](C)CO)S2(=O)=O	-68	-1	104*	112*	50	1	31
Cc1cccc(-c2ccc([C@H]3[C@@H](CO)N4CCCCN(Cc5cccnc5)C[C@@H]34)cc2)c1	-9	1	120*	u	74	22	103*
O=C(C[C@H]1C=C[C@@H](NS(=O)(=O)c2ccccc2)[C@@H](CO)O1)N1CCN(c2ccccc2)CC1	7	-2	x	x	x	x	x
C[C@@H]1CCCCO[C@H](CN(C)C(=O)Nc2ccc(C(F)(F)F)cc2)[C@H](C)CN([C@@H](C)CO)C(=O)c2cc(NC(=O)c3ccccc3)ccc2O1	-76	-2	86	x	x	x	x
N#C[C@H]1[C@@H](c2ccccc2C2=CCCC2)[C@@H](CO)N1C(=O)CN1CCOCC1	20	-6	x	x	x	x	x
C[C@H](CO)N1C[C@H](C)[C@@H](CN(C)C(=O)Oc2ccccc2)OCc2ccccc2-c2ccccc2C1=O	-31	x	24	x	x	x	x
C[C@H](CO)N1C[C@H](C)[C@@H](CN(C)Cc2cccnc2)Oc2cc(C3=CCCCC3)ccc2S1(=O)=O	-60	-7	x	x	x	x	x
